In the supplement of paper PMC9262897, “Low-cost anti-mycobacterial drug discovery using engineered E. coli” (Nature Communications, 2022) one finds growth data, which are given here for ten molecules.

Where a name gives a salt, the structure may show the parent alone. ± gives the standard deviation of the averaged measurements.

Experiment in all cases: growth (OD600 after 10 h); higher = more growth (less inhibition)
In assay [1] the test system is E. coli TESEC Alr+ wild-type control. Conditions: compound 0.1 mM; raw OD600 reference: median of DMSO wells 0.241, cell-free background 0.041. The protocol: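 TESEC Mtb Alr E. coli, or the Alr+ wild-type control, in 384-well plates with Prestwick library compounds at 0.1 mM and 1% DMSO, across arabinose induction levels of 1E3 to 1E7 nM. Growth is read as OD600 after 10 h at 37 °C in triplicate biological replicates.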

For the next assay, the system named is E. coli TESEC Mtb Asd. Conditions: compound 0.1 mM. The method, then: (§1)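 TESEC E. coli strains in which the native enzyme is deleted and replaced by arabinose-inducible Mtb Asd, DapB, CysH or TrpD, each grown in its selective medium. Strains were screened against the Prestwick library at 0.1 mM and 1% DMSO in 384-well format at low and high arabinose induction. Growth is read as OD600 after 10 h in triplicate.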

Another assay concerns E. coli TESEC Mtb DapB. Particulars: compound 0.1 mM. The protocol:
as §1

For assay [2], the system named is E. coli TESEC Alr+ wild-type control. Particulars: compound 0.1 mM; raw OD600 reference: median of DMSO wells 0.49, cell-free background 0.052. The method, then:
(§2)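 TESEC Mtb Alr E. coli (ΔaraC ΔtolC ΔentC Δalr ΔdadX, arabinose-inducible Mtb Alr) or the Alr+ wild-type control strain, grown in defined M9-fructose medium without D-alanine in 96-well plates with Prestwick library compounds at 0.1 mM and 1% DMSO. Low Alr induction is 0.1 µM arabinose and high induction is 10 mM arabinose.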

Another assay deals with E. coli TESEC Mtb Alr. Particulars: compound 0.1 mM. The method, then: as §2
[3] abbreviates: arabinose induction (level): High, raw OD600 reference: median of DMSO wells 0.331, cell-free background 0.041.
Setting [4] is: arabinose induction (level): Low, raw OD600 reference: median of DMSO wells 0.417, cell-free background 0.041.
Where [5] appears, read: arabinose induction (level): High, raw OD600 reference: median of DMSO wells […], cell-free background 0.041.
Where [6] appears, read: arabinose induction (level): Low, raw OD600 reference: median of DMSO wells 0.227, cell-free background 0.041.
[7] abbreviates: arabinose 100 nM, raw OD600 reference: median of DMSO wells 0.413, cell-free background 0.052.
Where [8] appears, read: arabinose 10000000 nM, raw OD600 reference: median of DMSO wells […], cell-free background 0.052.

As to `CNCCC(Oc1ccc(C(F)(F)F)cc1)c1ccccc1` (stereo not drawn) [Fluoxetine hydrochloride], the growth in assay [1] turned out to be 0.129 ± 0.0027; in the assay on E. coli TESEC Mtb Asd (setting [3]) it was 0.0984 ± 0.0045; in the assay on E. coli TESEC Mtb Asd (setting [4]), 0.086 ± 0.016; in the assay with E. coli TESEC Mtb DapB (setting [5]), 0.142 ± 0.036; with E. coli TESEC Mtb DapB (setting [6]) it was 0.132 ± 0.0058; in assay [2], 0.118 ± 0.11. Also, the growth was determined as 0.411 ± 0.011 in the assay on E. coli TESEC Mtb Alr (setting [7]) and 0.0614 ± 0.0047 with E. coli TESEC Mtb Alr (setting [8]).
For the molecule `COCCCC/C(=N\OCCN)c1ccc(C(F)(F)F)cc1` [Fluvoxamine maleate], the growth is 0.225 ± 0.0049 in assay [1]; 0.295 ± 0.079 with E. coli TESEC Mtb Asd (setting [3]); 0.231 ± 0.044 with E. coli TESEC Mtb Asd (setting [4]); 0.183 ± 0.014 in the assay on E. coli TESEC Mtb DapB (setting [5]); 0.229 ± 0.05 in the assay with E. coli TESEC Mtb DapB (setting [6]); 0.518 ± 0.051 in assay [2]. For the same molecule, the values for the growth with E. coli TESEC Mtb Alr (setting [7]) and with E. coli TESEC Mtb Alr (setting [8]) were 0.416 ± 0.0072 and 0.319 ± 0.0054, respectively.
For `CCN[C@H]1CN(CCCOC)S(=O)(=O)c2sc(S(N)(=O)=O)cc21` [Brinzolamide], the growth in assay [1] was determined as 0.248 ± 0.012; in the assay on E. coli TESEC Mtb Asd (setting [3]) it was 0.259 ± 0.085; in the assay on E. coli TESEC Mtb Asd (setting [4]), 0.385 ± 0.11; in the assay on E. coli TESEC Mtb DapB (setting [5]), 0.202 ± 0.013; in the assay on E. coli TESEC Mtb DapB (setting [6]) it was 0.215 ± 0.011; in assay [2], 0.579 ± 0.098. The growth was found to be 0.405 ± 0.0097 in the assay with E. coli TESEC Mtb Alr (setting [7]) and 0.3104 ± 0.0022 in the assay with E. coli TESEC Mtb Alr (setting [8]).
`CC(C)C(=O)c1c(C(C)C)nn2ccccc12` [Ibudilast]: the growth in assay [1] turned out to be 0.163 ± 0.0085; in the assay on E. coli TESEC Mtb Asd (setting [3]), 0.183 ± 0.011; in the assay on E. coli TESEC Mtb Asd (setting [4]), 0.372 ± 0.032; in the assay on E. coli TESEC Mtb DapB (setting [5]), 0.194 ± 0.012; in the assay with E. coli TESEC Mtb DapB (setting [6]) it was 0.208 ± 0.038; in assay [2], 0.49 ± 0.013. Moreover, the values for the growth in the assay on E. coli TESEC Mtb Alr (setting [7]) and in the assay on E. coli TESEC Mtb Alr (setting [8]) were 0.401 ± 0.0083 and 0.229 ± 0.0069, respectively.
With `C#C[C@]1(O)CC[C@H]2[C@@H]3[C@H](C)CC4=C(CCC(=O)C4)[C@H]3CC[C@@]21C` [Tibolone], the growth worked out at 0.141 ± 0.0097 in assay [1]; 0.167 ± 0.036 in the assay on E. coli TESEC Mtb Asd (setting [3]); 0.316 ± 0.047 in the assay with E. coli TESEC Mtb Asd (setting [4]); 0.17 ± 0.0045 with E. coli TESEC Mtb DapB (setting [5]); 0.172 ± 0.0081 in the assay on E. coli TESEC Mtb DapB (setting [6]); 0.393 ± 0.015 in assay [2]. The growth was determined as 0.362 ± 0.046 in the assay with E. coli TESEC Mtb Alr (setting [7]) and 0.137 ± 0.003 in the assay on E. coli TESEC Mtb Alr (setting [8]).
Take `C[C@H](N)[C@H](O)c1cccc(O)c1` [Metaraminol bitartrate]: the growth was found to be 0.245 ± 0.015 in assay [1]; 0.333 ± 0.062 with E. coli TESEC Mtb Asd (setting [3]); 0.415 ± 0.029 with E. coli TESEC Mtb Asd (setting [4]); 0.208 ± 0.014 in the assay on E. coli TESEC Mtb DapB (setting [5]); 0.23 ± 0.024 in the assay on E. coli TESEC Mtb DapB (setting [6]); 0.573 ± 0.076 in assay [2]. Also, the growth in the assay on E. coli TESEC Mtb Alr (setting [7]) came to 0.426 ± 0.0087; in the assay with E. coli TESEC Mtb Alr (setting [8]), 0.356 ± 0.0097.
Turning to `C[C@H](O)C(=O)Nc1c(I)c(C(=O)NC(CO)CO)c(I)c(C(=O)NC(CO)CO)c1I` [Iopamidol], the growth in assay [1] came to 0.261 ± 0.011; in the assay on E. coli TESEC Mtb Asd (setting [3]), 0.443 ± 0.035; in the assay on E. coli TESEC Mtb Asd (setting [4]), 0.396 ± 0.035; in the assay on E. coli TESEC Mtb DapB (setting [5]) it was 0.221 ± 0.0036; in the assay with E. coli TESEC Mtb DapB (setting [6]), 0.249 ± 0.028; in assay [2] it was 0.465 ± 0.036. Besides, the growth in the assay with E. coli TESEC Mtb Alr (setting [7]) turned out to be 0.397 ± 0.022; in the assay with E. coli TESEC Mtb Alr (setting [8]), 0.338 ± 0.011.
Regarding `CN[C@@H]1[C@@H](O[C@H]2O[C@H](CO)[C@@H](N)[C@H](O)[C@H]2O)OC2C[C@@H](N)[C@@H](O[C@H]3[C@H](O)[C@@H](O)[C@H](N)C[C@@H]3N)OC2[C@@H]1O` (stereo partly drawn) [Apramycin], the growth in assay [1] turned out to be 0.0408 ± 0.00099; with E. coli TESEC Mtb Asd (setting [3]), 0.0487 ± 0.0014; with E. coli TESEC Mtb Asd (setting [4]), 0.0476 ± 0.0012; in the assay on E. coli TESEC Mtb Alr (setting [7]), 0.0841 ± 0.008; with E. coli TESEC Mtb Alr (setting [8]) it was 0.133 ± 0.069.
`Cc1oncc1C(=O)Nc1ccc(C(F)(F)F)cc1` [Leflunomide]: the growth came out at 0.139 ± 0.0056 in assay [1]; 0.381 ± 0.085 with E. coli TESEC Mtb Asd (setting [3]); 0.327 ± 0.018 in the assay on E. coli TESEC Mtb Asd (setting [4]); 0.226 ± 0.028 with E. coli TESEC Mtb DapB (setting [5]); 0.255 ± 0.034 in the assay with E. coli TESEC Mtb DapB (setting [6]); 0.364 ± 0.021 in the assay with E. coli TESEC Mtb Alr (setting [7]). Also, the growth with E. coli TESEC Mtb Alr (setting [8]) is 0.158 ± 0.027.
For `N[C@@H](Cc1ccc(O)c(O)c1)C(=O)O` [Levodopa], the growth in assay [1] is 0.229 ± 0.0045; with E. coli TESEC Mtb Asd (setting [3]), 0.383 ± 0.026; with E. coli TESEC Mtb Asd (setting [4]) it was 0.455 ± 0.0078; with E. coli TESEC Mtb Alr (setting [7]), 0.413 ± 0.013; in the assay with E. coli TESEC Mtb Alr (setting [8]), 0.354 ± 0.018.
